High-throughput results: PubChem, National Center for Advancing Translational Sciences (NCATS)
This is a sample that favours compounds with a hit; in the whole collection about 3.5% have one here.
Tau ThT inhib = inhibitors of human tau fibril formation, thioflavin T binding | AID 1460 | Potency, µM (series often up to 57.4 µM), for the others: at the highest dose activity, negative = inhibition, actives largely listed as inhibitors | recombinant tau K18 P301L, heparin-induced fibrillization, ThT fluorescence | actives 2.1% (n = 270,000); further: nearly all actives have a fitted effect of over 55% in size
Target sequence (P10636 561-689 P618L limits assumed): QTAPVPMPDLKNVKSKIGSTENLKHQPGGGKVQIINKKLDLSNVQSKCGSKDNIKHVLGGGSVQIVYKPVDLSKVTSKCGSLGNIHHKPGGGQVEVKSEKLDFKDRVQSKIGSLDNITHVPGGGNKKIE
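Recombinant human tau K18 fragment […] carrying P301L, 15 uM unlabeled plus 0.24 uM Alexa 594-labeled, was fibrillized with 20 uM heparin in 100 mM sodium acetate pH 7 for 6 hr at 37 C; 30 uM ThT fluorescence read after 1 hr.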
TR SRC2 fluor cs = Texas Red fluorescence interference in TRb-SRC2 counter-screen; TRb/SRC2 Texas Red total fluorescence interference; Potency, µM (doses to about 106 µM), inactives show at the top dose fluorescence change, negative = quenching; actives 0.29% (n = 280,000); AID 1479; active means well fitted curve in either direction with a large enough effect; inconclusive means small, poorly fitted or top-dose-only effect
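Flags fluorescent or light-absorbing compounds by total fluorescence, S + 2P, at 555 nm excitation and 632 nm emission. Mixture: 20 nM Texas Red SRC2 peptide, 0.6 uM human TRb LBD, 1 uM T3, 5% DMSO; compound exposure 5 h at ambient temperature.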
TRb-SRC2 inh = inhibitors of human thyroid hormone receptor beta-SRC2 interaction | Potency, µM (series often up to 106 µM), for inactives: at the top dose activity change, negative = inhibition, usual class: inhibitors | TRbeta-SRC2 peptide binding, fluorescence polarization; receptor liganded with 1 µM T3 | P10828 | actives 0.065% (n = 280,000) | AID 1469;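 further: plate controls were bound peptide for no effect and peptide without receptor for full effect; nearly all actives have a fitted effect of over 50% in size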
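A fluorescence polarization screen tested compounds at multiple concentrations against complex formation between 0.6 uM TRb ligand-binding domain and 20 nM Texas Red SRC2 peptide, with 1 uM T3 present; readout after 5 hr.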
JMJD2E inh = blocks human JMJD2E demethylase activity; JMJD2E catalytic domain, FDH-coupled NADH fluorescence (FDH is formaldehyde dehydrogenase); Potency, µM (highest dose often 57.1 µM), for inactives: at the highest dose activity change, negative = inhibition, actives largely listed as inhibitors; actives 1.6% (n = 230,000); AID 2147; active means well fitted inhibition curve with a large enough effect, not every such curve was filed as active; inconclusive means small, poorly fitted or top-dose-only effect, or another doubt; inactive means no such curve, though single readings can be large or run the other way;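 further: 0% = wells with enzyme and -100% = buffer wells without enzyme; nearly all actives have a fitted effect of over 50% in size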
Target sequence (B2RXH2 1-337 limits assumed): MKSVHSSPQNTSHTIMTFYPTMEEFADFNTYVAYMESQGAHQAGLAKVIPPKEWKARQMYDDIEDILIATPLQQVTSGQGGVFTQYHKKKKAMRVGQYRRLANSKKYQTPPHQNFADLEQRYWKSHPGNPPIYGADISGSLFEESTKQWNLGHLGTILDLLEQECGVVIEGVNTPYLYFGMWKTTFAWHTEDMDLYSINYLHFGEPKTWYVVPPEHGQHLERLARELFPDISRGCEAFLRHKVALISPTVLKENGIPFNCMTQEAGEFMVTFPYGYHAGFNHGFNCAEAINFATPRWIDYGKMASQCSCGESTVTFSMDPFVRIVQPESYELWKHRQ
Tau fluor cs = counter-screen for tau fibril formation inhibitors. actives 0.93% (n = 280,000). AID 1463. tau K18 P301L Alexa594 fluorescence, heparin fibrillization. Potency, µM (titrated, usually from 57.7 µM), without a hit: top-dose activity change, negative = decrease; further: nearly all actives have a fitted effect of over 55% in size
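Human tau K18 P301L (15 uM unlabeled, 0.24 uM Alexa 594-labeled) in 100 mM sodium acetate pH 7 with 20 uM heparin, 6 hr at 37 C. ThT 30 uM added, 1 hr ambient; Alexa 594 FP and total fluorescence read at 555/632 nm.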
Tau fibril FP = inhibitors of human tau fibril formation | actives 0.39% (n = 280,000) | K18 P301L tau heparin fibrillization, Alexa594 FP, 6 h | P10636 | Potency, µM (doses to about 57.7 µM), for inactives: at the highest dose activity, negative = inhibition, usual class: inhibitors; further: nearly all actives have a fitted effect of over 55% in size
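K18 P301L tau (15 uM unlabeled/0.24 uM Alexa 594-labeled, final) + compound + heparin 20 uM final; 100 mM NaOAc pH 7; 6 hr 37 C; ThT 30 uM final added, 1 hr RT; FP ex 555/em 632 nm.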
Numbers without * were called inactive; ? = inconclusive; / = not tested or not shown; [ ] = another dose, or the depositor's remark. Unless noted, the call rests on the fitted dose curve; in most records, active means well fitted curve in the direction sought with a large enough effect; inconclusive means small, poorly fitted or top-dose-only effect, or another doubt; inactive means no such curve, though single readings can be large; an effect the other way counts as inactive or inconclusive. Unless noted, on the % scale 0 is the no-effect control and ±100 the full control effect; potency means the concentration at half of the fitted maximal effect.

SMILES	Tau ThT inhib	TR SRC2 fluor cs	TRb-SRC2 inh	JMJD2E inh	Tau fluor cs	Tau fibril FP
Cc1ccc(NC(=S)Nc2cccc3cnccc23)cc1	?	0.9%	3.8%	?	-14.1%	?
CN(C)CC(O)Cn1c2ccc(Br)cc2c2cc(Br)ccc21 (configuration not stated)	16.4%	-1.1%	6.8%	/	?	25.1µM*
Cc1ccc(Nc2nc(N/N=C/c3c[nH]c4ccccc34)nc(N3CCOCC3)n2)cc1	?	631µM*[quencher]	-4.4%	-0.5%	?	-7.2%
COc1cc(O)c(C(CC(=O)N2CCCCC2)c2ccc3c(c2)OCO3)c(OC)c1 (configuration not stated)	13.9%	0.2%	-0.2%	-2.5%	25.0%	11.0%
CCOC(=O)CSc1nc2cc(OC)ccc2cc1C#N	5.01µM*	-6.2%	-7.8%	?	?	10.4%
CC(=O)NS(=O)(=O)c1ccc(N=c2ssc3c2-c2cc(C)ccc2NC3(C)C)cc1	?	-2.7%	-4.0%	1.1%	-15.5%	-5.2%
Nc1nc2ccc([N+](=O)[O-])c(N)c2s1	11.2µM*	-10.4%	4.9%	-5.6%	?	?
CC(C)c1ccc(-c2nc(N3CCCCC3)[nH]c(=O)c2C#N)cc1	1.6%	-3.2%	-0.7%	?	5.3%	2.0%
COc1ccc2nc(SCC(C)=O)c(C#N)cc2c1	4.47µM*	-3.5%	2.7%	-9.8%	-28.5%	9.6%
Cc1cccc(NC(=O)CN2C(=O)S/C(=C\c3cc(C)n(C)c3C)C2=O)c1	?	2.4%	3.2%	4.3%	?	2.6%
N#Cc1c(Cl)nsc1NN	7.94µM*	-3.6%	-0.4%	-25.5%	2.51µM*[quencher]	?
Cn1cccc1/C=C1\SC(=S)N(NC(=O)c2ccccc2)C1=O	11.2µM*	-0.8%	-5.5%	-10.8%	?	1.5%
COc1ccc(-n2c(C)cc(/C=N/Nc3nc(N4CCOCC4)nc(N4CCOCC4)n3)c2C)cc1	?	-0.5%	7.3%	?	0.6%	-5.9%
O=C(/C=C/Nc1ccc(Nc2ccccc2)cc1)c1cccs1	1.26µM*	1.9%	12.9%	-20.0%	7.94µM*[quencher]	?
COc1ccccc1-c1cn[nH]c1-c1ccc(OCc2ccccc2F)cc1O	-17.6%	-4.0%	6.5%	-26.4%	10µM*[quencher]	?
Nc1c(S(=O)(=O)c2cccc(Cl)c2)c2nc3ccccc3nc2n1/N=C/c1ccc(O)c(O)c1	?	-18.8%	17.7%	?	5.62µM*[quencher]	?
CS(=O)(=O)c1ccc(Cl)c(NC(=O)COC(=O)c2ccc(F)cc2Cl)c1	-0.9%	-2.7%	-0.4%	-4.1%	-5.8%	-3.1%
Oc1ccc(Nc2nc(-c3ccc4ccccc4c3)cs2)cc1	5.01µM*	-11.6%	-0.1%	?	7.94µM*[quencher]	?
CC(=O)Nc1cc(C(=O)NCc2ccco2)ccc1Sc1ccc(C)cc1	-5.1%	-0.4%	6.8%	2.5%	-1.6%	-6.1%
CCOc1ccccc1NC(=O)CSc1nc2cccnc2n1C	-13.5%	-4.0%	-1.0%	2.1%	-7.2%	-8.2%
COCCN(C)C(=O)CCc1nnc(Cc2ccc(-c3ccccc3)cc2)o1	-4.8%	-0.4%	-1.9%	-0.5%	-8.8%	-0.6%
NS(=O)(=O)c1ccc(Nc2nc3ccccc3nc2NS(=O)(=O)c2cccc([N+](=O)[O-])c2)cc1	11.2µM*	-11.9%	2.2%	1.1%	?	8.4%
O=C(c1ccccc1Br)N(Cc1ccccc1F)C1CCS(=O)(=O)C1 (configuration not stated)	?	8.0%	-10.6%	/	-28.9%	-3.2%
COc1ccccc1NC(=O)CC(C)=O	/	-3.0%[201 µM]	-1.4%[201 µM]	/	/	/
COc1cc(C=C2C(=O)c3ccccc3C2=O)ccc1O	?	-4.7%	2.9%	-15.2%	-17.5%	-4.9%
SMILES	Tau ThT inhib	TR SRC2 fluor cs	TRb-SRC2 inh	JMJD2E inh	Tau fluor cs	Tau fibril FP
COc1ccccc1-c1cn[nH]c1-c1ccc(OCc2ccc(F)cc2)cc1O	-10.3%	-3.1%	-0.3%	?	10µM*[quencher]	?
O=C(Nc1ccc(OCC(=O)N2CCOCC2)cc1)Nc1cccc(Cl)c1	-6.9%	-1.5%[53 µM]	-0.8%[53 µM]	1.2%	?	9.2%
COc1ccc(-c2n[nH]c3c2C(c2ccc(Cl)cc2Cl)NC3=O)cc1 (configuration not stated)	?	0.3%	-3.2%	/	-1.7%	?
Cc1ccccc1NC(=O)CSC(N)=O	25.1µM*	-1.6%	0.0%	-0.6%	-16.6%	?
CN1CC=C2C(C#N)=C(N)C(C#N)(C#N)[C@H](c3cccs3)[C@H]2C1	?	3.6%	-9.7%	?	-16.6%	?
COC(=O)C1=C(C(=O)OC)[C@@H]2N(C)c3ccccc3[C@@]23C[C@@H](C(=O)OC)N(C(=O)CC(C)C)C3=N1	-11.3%[11.5 µM]	5.2%[11.2 µM]	3.8%[11.2 µM]	7.4%[11.4 µM]	-22.0%[11.6 µM]	-2.8%[11.6 µM]
COc1ccc(Nc2ncc(C(=O)N3CCN(c4ccc(OC)cc4)CC3)c3ccccc23)cc1	?	-3.0%	0.5%	/	14.1µM*[quencher]	?
Cc1ccc(NC(=O)c2sc3nc4c(cc3c2N)CN(Cc2ccccc2)CC4)cc1	?	-1.2%	5.6%	/	-15.6%	6.1%
COc1ccc(N=C2C(=Nc3ccc(OC)cc3)N(c3ccc(OC)cc3)C(=S)N2C(=O)c2ccc(OC)cc2)cc1	28.2µM*	-6.1%	-0.9%	-7.3%	-24.4%	-8.2%
COc1ccc(C(=O)N/N=C/c2c(CO)cnc(C)c2O)cc1	-15.5%	-5.8%	0.1%	?	-4.6%	-9.7%
COc1cc(C=C2C(=O)c3ccccc3C2=O)cc(OC)c1	/	-2.4%	0.7%	-14.2%	?	6.2%
Cc1ccc(-n2nc(C)c3c2OC(N)=C(C#N)C3c2ccco2)cc1 (configuration not stated)	25.1µM*	-3.1%	-11.5%	-20.8%	?	-11.0%
CN(C(=O)CCc1nc(-c2ccccc2F)no1)c1ccccc1	-2.1%	-0.3%	3.0%	-0.3%	-5.6%	6.2%
CC1=NN(C(N)=S)C(=O)C1N=Nc1ccccc1 (configuration not stated)	?	-5.7%	-5.9%	-12.8%	-4.5%	-1.0%
CCOC(=O)c1cnc2c(C)cccc2c1Nc1ccc(N2CCOCC2)cc1	22.4µM*	-3.4%	1.3%	1.1%	?	?
COC(=O)c1ccc(-c2nc(O)c(C)s2)cc1	12.6µM*	-0.6%	0.3%	?	-6.3%	?
O=C(CSc1nc2ccccc2[nH]1)Nc1ccc2c(c1)OCCO2	?	-5.1%	-0.4%	-3.8%	-11.8%	-1.2%
CCOC(=O)C1(Cc2ccc(OC)cc2)CCN(C(=O)CCc2cnccn2)CC1	-3.7%	-2.7%	4.8%	2.4%	-0.9%	-8.5%
